# Screening results deposited in PubChem BioAssay by National Center for Advancing Translational Sciences (NCATS).
# IL1B secr inh – inhibitors of inflammasome signaling (IL-1 beta secretion); THP-1 LPS/ATP IL-1B secretion, AlphaLISA, 16 h; hits give low values; activity change, % at 57.5 µM; 4.7% of 360,000 active; AID 743279; in the data active means activity change below about -50%; inconclusive means mostly about -30% to -49%
#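 Secreted IL-1B measured by AlphaLISA bead assay after 16 h compound exposure of THP-1 cells; compounds (final up to 57.5 uM) added 1 h before LPS (250 ng/mL) and ATP (1.25 mM) stimulation; lower signal means less secretion.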
# HT1080 IDH1KD tx – kills HT-1080 cells with IDH1 knockdown | 2% of 360,000 active | HT-1080 IDH1 knockdown viability, ATP luminescence, 48 h | Potency, µM (highest dose often 46.1 µM), most hits filed as cytotoxic
#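 % activity derives from luminescence (CellTiter-Glo), normalised to DMSO and no-cell wells. HT-1080-IDH1KD cells, 750/well, had 48 h compound exposure at 37 °C.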
# DT40 TDP1 no CPT – qHTS for Inhibitors of human tyrosyl-DNA phosphodiesterase 1 (TDP1): qHTS in cells in absence of CPT. DT40 Tdp1-/- hTDP1 cells, no CPT, ATP luminescence, 48 h. Potency, µM (series often up to 46.2 µM), actives largely listed as inhibitors. 15% of 420,000 active; further: nearly all actives have a fitted effect of over 55% in size
#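 Growth kinetics read by CellTiter-Glo luminescence after ≥48 hr at 37 °C. Cells: DT40 Tdp1-/- stably carrying human TDP1, 400 per well, compound exposure in the absence of CPT (DMSO vehicle).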
# uPA generation – inhibitors of cell surface uPA generation. cell surface uPA generation assay, qHTS. Potency, µM (series often up to 38.3 µM), hits mostly inhibitors. 0.31% of 330,000 active. AID 540303; active means well fitted inhibition curve with a large enough effect; inconclusive means small, poorly fitted or top-dose-only effect; inactive means no such curve, though single readings can be large or run the other way; tested in mouse RAW 264.7 cells; further: nearly all actives have a fitted effect of over 55% in size
# TDP1 cell CPT – DT40-hTDP1 cell growth loss with CPT | chicken DT40 Tdp1-/-;hTDP1 cells + 20 nM CPT, ATP luminescence, 48 h | Potency, µM (doses to about 46.2 µM), usual class: inhibitors | 12% of 420,000 active; further: nearly all actives have a fitted effect of over 55% in size
#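 Cell growth measured by CellTiter-Glo luminescence after a minimum 48 h, 37 C compound exposure with 20 nM CPT in Tdp1-knockout DT40 cells stably expressing hTDP1, seeded 400/well; qHTS titration format.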
# HT1080-NT tox – kills 2HG-producing HT-1080-NT fibrosarcoma cells. HT-1080-NT fibrosarcoma viability, CellTiter-Glo ATP luminescence, 48 h. Potency, µM (top dose mostly 46.1 µM), actives largely listed as cytotoxic. 1.6% of 360,000 active. AID 686970;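 further: NT is the 2HG producing partner of a matched IDH1 knockdown line; nearly all actives have a fitted effect of over 55% in size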
#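 HT-1080-NT fibrosarcoma cells (2HG-overproducing), 750 cells/well in RPMI with 5% FBS, dosed after 2 h and incubated 48 h at 37C. CellTiter-Glo luminescence normalized to DMSO and no-cell wells; concentration-response curves fitted and classed.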
# Numbers stand for hits; . = inactive; ? = inconclusive; / = not tested or not shown; [ ] = dose if it differs, or a comment. The list is not random: actives were taken first. Their share in the collection is about 19%. Unless noted, the call rests on the fitted dose curve; in most records, active means well fitted curve in the direction sought with a large enough effect; inconclusive means small, poorly fitted or top-dose-only effect, or another doubt; inactive means no such curve, though single readings can be large; an effect the other way counts as inactive or inconclusive.
SMILES,IL1B secr inh,HT1080 IDH1KD tx,DT40 TDP1 no CPT,uPA generation,TDP1 cell CPT,HT1080-NT tox
Cn1c(Sc2ccccc2Cl)c(C=O)c2ccccc21,-62.7,.,?,.,?,.
COc1cc2nc(N3CCN(C(=O)OCc4ccccc4)[C@H](C(=O)NC(C)(C)C)C3)nc(N)c2cc1OC,.,?,.,?,?,18µM
Cc1ccccc1C(=O)N1CCC2CC1c1cc(-c3ccc(F)cc3)ccc12 (centres undefined),.,.,18µM,.,?,.
NC(=O)c1cc(N=Nc2c(N)[nH]n(-c3c(Cl)cc(Cl)cc3Cl)c2=O)ccc1Cl,.,.,.,.,.,.
O=C(NCc1ccccc1)C1Nc2ccc(OC(F)(F)F)cc2C2C=CCC12 (centres undefined),.,.,?,.,23.1µM,.
Cn1nnnc1SC1CC(=O)N(c2ccccc2)C1=O (centres undefined),.,.,3.3µM,.,2.6µM,.
COc1ccc(CCNC(=O)c2cc(Nc3ccccc3)nc3ccccc23)cc1OC,/,/,8.2µM,/,9.2µM,/
CCc1ccc(NC(=O)C2CCN(S(=O)(=O)c3cccc(-c4noc(C)n4)c3)CC2)cc1,/,/,15µM,/,21µM,/
COc1ccc(C(=O)/C=C/c2ccccc2)cc1,/,/,23.1µM,/,?,/
CNC[C@@H]1Oc2cc(Br)ccc2S(=O)(=O)N([C@@H](C)CO)C[C@@H]1C,.,.,.,/,.,.
Cc1cccc(-n2c(C)cc(/C=C3\NC(=O)NC3=O)c2C)c1,/,?,?,.,?,?
O=C(NCc1cccnc1)[C@@H]1CC=C[C@@H]2CCN(Cc3ccc(Cl)c(Cl)c3)C(=O)[C@@H]21,.,.,?,.,?,.
CCN1C(=O)C(c2ccc(O)cc2)(c2ccc(O)cc2)c2ccccc21,-94,.,.,.,.,.
CCNC(=O)C1CCCN(C(=O)c2ccc3ccccc3c2)CC1 (centres undefined),.,?,.,/,.,.
Cc1ccc(-c2ccc(=O)n(CC(=O)Nc3ccc(C)cc3Cl)n2)cc1,/,/,.,/,.,/
Cc1ccc(CNC(=O)c2cc3c(s2)CN(Cc2ccccc2)C3)cc1,.,.,.,.,.,?
Cc1nc2sc(C(=O)N(C)Cc3ccccc3)c(NC(=O)c3ccccc3)c2c(C)c1Cl,/,/,16.4µM,/,?,/
O=C(Cc1ccccc1)CC(CC(=O)c1ccccc1)c1ccccc1 (centres undefined),.,.,23.1µM,/,16.4µM,.
Cc1nn(C)c(Oc2cccc(C(F)(F)F)c2)c1C#N,.,.,.,.,.,.
COc1ccc(CCNC(=O)C2CCN(c3nc4ccccc4nc3C(F)(F)F)CC2)cc1OC,/,/,18.4µM,/,23.1µM,/
O=c1[nH]c(-c2ccccc2)nn1-c1ccc(Br)cc1Br,?,.,.,.,?,.
Cc1ccccc1C(=O)N1CCC2CC1c1cc(Cl)ccc12 (centres undefined),.,.,?,.,.,.
Cc1nn(C)cc1/C=N\NC(=O)c1ccc2c(c1)c(C)c(C)n2Cc1ccccc1,.,.,.,.,.,.
O=S(=O)(c1ccccc1)c1nc(-c2ccccc2)oc1N1CCCCC1,?,.,16µM,/,?,.[9.24 µM]
Cc1ccc(Cl)c(OCCCN(C)Cc2ccccc2)c1,-77,.,?,.,.,?
SMILES,IL1B secr inh,HT1080 IDH1KD tx,DT40 TDP1 no CPT,uPA generation,TDP1 cell CPT,HT1080-NT tox
COc1ccc(CCNC(=O)NCc2noc3ccccc23)c(OC)c1,/,/,21µM,/,?,/
Cc1ccc(C)c(Nc2cc(C(=O)NCc3cccnc3)c3ccccc3n2)c1,-73.3,.,?,.,?,.
O=C(CCCn1ccc2cc(S(=O)(=O)N3CCCC3)ccc21)NCc1ccc(Cl)cc1,/,/,2.3µM,/,4.6µM,/
Cc1ccc2c(c1)N=C(c1ccc(Cl)cc1)CO2,.,.,23µM,.,?,.
N#CC(=C1C=CC(=NO)C(Cl)=C1)c1ccc(Cl)cc1,-53.6,?,3.66µM,.,4.61µM,.
CCOC(=O)C1(C)CCCN1C(=O)c1ccc2ccccc2c1 (centres undefined),.,.,18.4µM,/,?,.
CC(=O)Nc1nnc(SCc2cc(=O)c3cccc(Cl)c3[nH]2)s1,/,/,.,/,?,/
Cc1sc2ncnc(NCC(c3ccco3)N(C)C)c2c1C (centres undefined),.,.,?,.,.,.
CCOC(=O)CC(=O)CSc1ccc2nnc(-c3cccc(F)c3)n2n1,?,?,.,/,.,.[9.24 µM]
CC(C)[C@@H]1Cc2[nH]c(=O)[nH]c(=O)c2[C@H](C)O1,.,.,.,/,.,.
COc1cccc(CNn2c(-c3cccc(C)c3)nc3ccccc3c2=O)c1O,.,.,?,.,?,.
Cc1nn(-c2ccccc2)c(N2CCCC2)c1/C=N/NC(=O)c1cc(-c2cccs2)nc2ccccc12,.,.,14.6µM,.,?,.
O=C(c1cncs1)N(Cc1cc2cc3c(cc2nc1N1CCOCC1)CCC3)CC1CCCO1 (centres undefined),/,/,.,/,.[9.04 µM],/
CC(=O)Nc1ccc(-c2csc(NCc3ccccc3)n2)cc1,.,.,?,/,.,.
CCOc1cc(OCC)c(C(C)=O)cc1OCC,.,.,.,.,?,.
NS(=O)(=O)c1ccc(CCNc2ccn3nc(-c4ccccc4)cc3n2)cc1,.,.,?,/,26µM,.
c1ccc(C[n+]2cccc(-c3ccccc3)c2)cc1,.,.,8.2µM,.,8.2µM,.
COc1ccc(OCCNC(=S)Nc2cccc3ccccc23)cc1,.,?,23µM,/,.,.[9.24 µM]
CC(C)C(c1nnnn1Cc1ccc(F)cc1)N1CCN(Cc2ccc3c(c2)OCO3)CC1 (centres undefined),?,.,?,.,?,.
CC1(C(=O)NCc2ccccc2)CCC(=O)N1C1CCN(Cc2ccccc2)CC1 (centres undefined),.,.,.,/,.,.
Cc1ccccc1N1C(=O)c2ccccc2C1O (centres undefined),.,.,.,.,.,.
CCc1cccc(C)c1NC(=O)CCOc1ccccc1,.,.,.,.,.,.
CCCc1ccc(NC(=O)C2CCN(c3cnccn3)CC2)cc1,.,?,23µM,.,16µM,.
